Source: PubChem BioAssay (NCATS)
Results filed as inconclusive are left out. Active and inactive are the calls of the source. Unless noted, calls come from the whole dose curve; as a rule, active = well fitted cell-killing curve with a large enough effect; inconclusive = small, poorly fitted or top-dose-only effect; inactive = flat fitted curve, though single readings scatter.

Experiments:
[1] = Cell Viability - LYMP2-025 (AID 976); note: series mostly up to about 92 µM
Method in brief: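 Cytotoxicity read as loss of intracellular ATP (luciferase luminescence) after 24 h compound treatment at 37 C. Uses LYMP2-025 lymphoblastoid cells in 1536-well format; Hill-equation modelling gives AC50; tetraoctylammonium bromide as positive control.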

[2] = Cell Viability - LYMP2-002 (AID 977); note: series mostly up to about 92 µM
Method in brief: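 Human lymphoblastoid cells (2500/well) in complete medium were preincubated 5 hr at 37 C, then exposed to compounds for 24 hr at 37 C. Intracellular ATP was read by CellTiter-Glo luminescence; AC50 came from Hill-equation concentration-response fits.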

[3] = Cell Viability - LYMP2-006 (AID 978); note: series mostly up to about 92 µM; nearly all actives have a fitted effect of over 60% in size
Method in brief: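 In this cytotoxicity screen, the human lymphoblastoid line grew in complete medium with test compounds for 24 hr at 37 C. Cellular ATP served as the viability signal.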

[4] = Cell Viability - LYMP2-007 (AID 979);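 note: cells exposed to compound for 24 h before reading; nearly all actives have a fitted effect of over 60% in size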
Method in brief: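 AC50 values come from Hill-equation fits of luminescent intracellular ATP (CellTiter-Glo, 30 min, room temperature) following 24 h compound exposure at 37 C. Cells: LYMP2-007 lymphoblastoid line, 2500 per well, in complete culture medium.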

[5] = Cell Viability - LYMP2-008 (AID 980); note: nearly all actives have a fitted effect of over 60% in size
Method in brief: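 Cytotoxicity determined from ATP-dependent luciferase luminescence (CellTiter-Glo) following 24 h compound exposure of human lymphoblastoid LYMP2-008 cells at 37 C. Concentration-response data fitted to the Hill equation to give AC50.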

[6] = Cell Viability - LYMP2-010 (AID 981); note: nearly all actives have a fitted effect of over 55% in size
Method in brief: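 CellTiter-Glo ATP luminescence measured cytotoxicity after 24 h compound exposure at 37 C. LYMP2-010 cells were seeded at 2500/well, with tetraoctylammonium bromide as control; concentration-response curves gave AC50 values by the Hill equation.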

[7] = Cell Viability - LYMP2-012 (AID 982);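 note: cellular ATP by luciferase luminescence where a drop means cytotoxicity; cells exposed to compound for one day before reading; nearly all actives have a fitted effect of over 55% in size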
[8] = Cell Viability - LYMP2-014 (AID 983); note: series mostly up to about 92 µM; nearly all actives have a fitted effect of over 50% in size
Method in brief: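 Intracellular ATP loss, read by luciferase luminescence, measures acute cytotoxicity after 24 h compound exposure of lymphoblastoid LYMP2-014 cells (2500/well, 37 C). Concentration-response data fitted to the Hill equation for AC50.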

[9] = Cell Viability - LYMP2-016 (AID 984); note: nearly all actives have a fitted effect of over 55% in size
Method in brief: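 Concentration-dependent ATP depletion measured in LYMP2-016 lymphoblastoid cells, 24 h, 37 C; luciferase-based luminescent detection; Hill-equation AC50.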

[10] = Cell Viability - LYMP2-018 (AID 985); note: nearly all actives have a fitted effect of over 50% in size
Method in brief: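 Viability read as CellTiter-Glo luminescence (cellular ATP) after 24 hr compound exposure at 37 C of 2500 LYMP2-018 lymphoblastoid cells/well, pre-plated 5 hr. Hill-equation modelling gave AC50.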

[11] = Cell Viability - LYMP2-020 (AID 986); note: series mostly up to about 92 µM; nearly all actives have a fitted effect of over 55% in size
Method in brief: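 Cytotoxicity in qHTS format: luminescent ATP readout from CellTiter-Glo after 24 h compound exposure at 37 C in complete medium. LYMP2-020 lymphoblastoid cells were seeded at 2500/well; concentration-response data fitted to the Hill equation for AC50.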

[12] = Cell Viability - LYMP2-022 (AID 987); note: nearly all actives have a fitted effect of over 55% in size
Method in brief: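 Cytotoxicity read as decreased cellular ATP (CellTiter-Glo luminescence, 30 min room temperature) after 24 hours compound exposure of 2500 lymphoblastoid LYMP2-022 cells/well at 37 C. Concentration-response data fitted with standard Hill equation for AC50.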

[13] = Cell Viability - LYMP2-024 (AID 988); note: nearly all actives have a fitted effect of over 60% in size
Method in brief: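 Cytotoxicity was taken as a decrease in ATP (CellTiter-Glo luminescence) after 24 hr compound exposure at 37 C of LYMP2-024 lymphoblastoid cells, 2500 cells/well. Concentration-response data were fitted to the Hill equation to give AC50.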

[14] = Cell Viability - LYMP2-026 (AID 989); note: nearly all actives have a fitted effect of over 50% in size
Method in brief: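 Cytotoxicity read as ATP-dependent luminescence (CellTiter-Glo, 30 min room temperature) after 24 h compound treatment at 37 C. LYMP2-026 lymphoblastoid line seeded at 2500 cells/well; AC50 derived by standard Hill equation.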

[15] = Cell Viability - LYMP1-002 - Assay at 24 hr (AID 993)
Method in brief: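 qHTS cytotoxicity at 24 h: CellTiter-Glo ATP luminescence in lymphoblastoid line LYMP1-002 incubated with compound at 37 °C. Concentration-response modeled with the Hill equation for AC50; tetraoctylammonium bromide served as positive control.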

[16] = Cell Viability - LYMP1-002 - Assay at 40 hr (AID 994); note: nearly all actives have a fitted effect of over 60% in size
Method in brief: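 Cytotoxicity was read as loss of cellular ATP (CellTiter-Glo luminescence) after 40 hr compound exposure at 37 C of 2500 LYMP1-002 lymphoblastoid cells per well. Concentration-response data were fitted with the standard Hill equation to give AC50.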

[17] = qHTS Assay for Identification of Small Molecule Inducers of Hypoxia Response (AID 2120; active = well fitted curve in the direction sought with a large enough effect in the signal ratio, with a control signal flat, not every such curve was filed as active; the % refers to the signal ratio)
Method in brief: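 Reporter induction read as the CCF4 blue/green (460nm/530nm) emission ratio after 2.5 h dye loading at room temperature. ME-180 HRE-beta-lactamase cells received titrated compounds for 17 h at 37 degrees Celsius; AC50 values derived.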

[18] = molecular target: Estrogen receptor (Homo sapiens) (UniProt P03372); experiment: qHTS assay for small molecule antagonists of estrogen receptor alpha signaling (AID 588513; active = well fitted curve in the direction sought with a large enough effect in the signal ratio, with a control signal flat, not every such curve was filed as active; the % refers to the signal ratio)
Method in brief: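 Antagonist-mode qHTS in ER-alpha-UAS-bla HEK 293 cells: compound titration, 0.5nM estradiol for 18 h, CCF4 fluorescence, Hill-derived IC50.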

[19] = molecular target: Estrogen receptor (Homo sapiens) (UniProt P03372); experiment: qHTS assay for small molecule agonists of estrogen receptor alpha signaling (AID 588514; calls by dose curve; note: nearly all actives have a fitted effect of over 70% in size)
Method in brief: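 EC50 and efficacy came from Hill fits of beta-lactamase reporter signal (CCF4 dye, 2 h at room temperature) scaled between DMSO and 20 nM 17-beta-estradiol. Agonist mode: HEK293 ER-alpha-UAS-bla cells in charcoal/dextran-stripped serum medium, 18 h compound exposure at 37 C.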

Measured: Potency

Chain of Estrogen receptor (Homo sapiens) (P03372 whole entry, looked up): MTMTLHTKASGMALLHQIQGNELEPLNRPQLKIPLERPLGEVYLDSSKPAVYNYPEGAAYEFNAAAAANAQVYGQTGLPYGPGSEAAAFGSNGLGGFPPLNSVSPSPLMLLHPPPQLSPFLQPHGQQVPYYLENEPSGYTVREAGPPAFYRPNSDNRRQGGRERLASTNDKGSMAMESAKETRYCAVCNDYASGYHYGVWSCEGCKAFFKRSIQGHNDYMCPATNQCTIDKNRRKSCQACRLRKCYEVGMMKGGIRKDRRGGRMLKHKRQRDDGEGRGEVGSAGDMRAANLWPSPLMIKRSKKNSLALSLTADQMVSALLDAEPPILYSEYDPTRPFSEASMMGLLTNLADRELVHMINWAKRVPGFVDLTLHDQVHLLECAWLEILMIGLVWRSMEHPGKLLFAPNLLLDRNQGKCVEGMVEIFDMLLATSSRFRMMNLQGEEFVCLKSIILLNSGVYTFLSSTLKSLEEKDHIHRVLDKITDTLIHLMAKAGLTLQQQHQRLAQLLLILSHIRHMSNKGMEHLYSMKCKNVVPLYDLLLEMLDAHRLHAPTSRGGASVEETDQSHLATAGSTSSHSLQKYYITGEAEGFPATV

Cc1cccc([N+](=O)[O-])c1C(=O)O
inactive: all assays above

Cc1ccc(CO)cc1
inactive: all assays above

Nc1cc([N+](=O)[O-])ccc1C(=O)O
inactive: all assays above

Cc1ccccc1C#N
inactive: all assays above

O=[N+]([O-])c1cccc(Cl)c1
inactive: all assays above

CCC(O)C(C)(C)C (stereo not given)
inactive: all assays above

CC/C=C/C#N
inactive: all assays above

CCCCCCC=O
inactive: all assays above

C(=C/c1ccccc1)/c1ccccc1
inactive: all assays above

Cc1ccccc1C=O
inactive: all assays above

C=CCOC(=O)CCCCCCCC
inactive: all assays above

COc1ccc(N=[N+]([O-])c2ccc(OC)cc2)cc1
inactive: all assays above

C=C(C)C1CC=C(C)C(OC(C)=O)C1 (stereo not given)
inactive: all assays above

CCC(C)(C)C
inactive: all assays above

CCCCCCO
inactive: all assays above

Cc1cc(C)cc(O)c1
inactive: all assays above

O=C(Cl)c1cccc([N+](=O)[O-])c1
inactive: all assays above

CC(=O)Nc1cccc(N)c1
not listed: [9]
inactive: all other assays above

CCCCCCCCCCCCC1CO1 (stereo not given)
not listed: [15]
inactive: all other assays above

O=C(O)c1cccc(Cl)c1Cl
not listed: [9] | [14]
inactive: all other assays above

C/C(C=O)=C/c1ccccc1
not listed: [14]
inactive: all other assays above

C=CCCCC
not listed: [15]
inactive: all other assays above

CC(=O)OC(C)C
not listed: [8]
inactive: all other assays above

CC#N
not listed: [10]
inactive: all other assays above

CC(=O)Nc1ccc(C)cc1
not listed: [8]
inactive: all other assays above

Nc1ccc([N+](=O)[O-])c(N)c1
not listed: [14]
inactive: all other assays above

CCCCC(CC)COC(=O)CCCCC(=O)OCC(CC)CCCC (stereo not given)
not listed: [8]
inactive: all other assays above

O=C(O[C@@H](C(=O)O)[C@@H](OC(=O)c1ccccc1)C(=O)O)c1ccccc1
not listed: [15]
inactive: all other assays above

C=CCCC
not listed: [15]
inactive: all other assays above

CCc1ccccc1
not listed: [10]
inactive: all other assays above

Cc1ccc(C(C)(C)C)cc1
not listed: [15]
inactive: all other assays above

C/C=C1\CC2C=CC1C2 (stereo not given)
not listed: [10]
inactive: all other assays above

FB(F)F
not listed: [10]
inactive: all other assays above
